Reference: PubChem BioAssay AID1159580 (chemical genetic matrix, 2015)
Several values for one entry are separate records, joined by “and”; a condition that tells them apart may be missing. Identical values can stand only once. Screen size: about 5,500 compounds; about 2,000 (36%) were called active. Not shown: some 18% with an inconclusive outcome. No stated cut-off is given here; in the data, active means normalized growth mostly below about 0.91 (no sharp cut-off); inconclusive means no clear call, values can overlap the other calls; inactive means mostly above about 0.92. This is one part of the list.

Assay: chemical genetic growth profiling, strain panel (AID 1159580);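 further: tested at 20 µM; growth read once vehicle control cultures reached saturation at 30 °C; 1 = growth at the plate median or of vehicle wells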
Conditions: S. cerevisiae deletion strains, growth OD

Measured: normalized growth

COC(=O)C[C@H]1C(C)(C)[C@@H](O)[C@@H]2CC3=C4CC(O)O[C@@H](c5ccoc5)[C@]4(C)CCC3[C@@]1(C)C2=O (some centres not stated)
inactive: locus YAL013W, strain DEP1, stronger effect = lower value 1.01 | locus YAL021C, strain ccr4, stronger effect = lower value 1.01 | locus YAL026C, strain drs2, stronger effect = lower value 1.06 | locus YAL030W, strain snc1, stronger effect = lower value 1.03 | locus YBL061C, strain skt5, stronger effect = lower value 1.03 | locus YBR009C, strain hhf1, stronger effect = lower value 1.02 | locus YBR021W, strain FUR4, stronger effect = lower value 1.07 | locus YBR023C, strain chs3, stronger effect = lower value 1 | locus YBR171W, strain sec66, stronger effect = lower value 1.05 | locus YBR229C, strain ROT2, stronger effect = lower value 1 | locus YBR231C, strain swc5, stronger effect = lower value 1.03 | locus YBR279W, strain paf1, stronger effect = lower value 1.03 | locus YCL011C, strain gbp2, stronger effect = lower value 1 | locus YCL016C, strain dcc1, stronger effect = lower value 0.99 | locus YCL029C, strain bik1, stronger effect = lower value 0.99 | locus YCL069W, strain vba3, stronger effect = lower value 1.01 | locus YCR088W, strain abp1, stronger effect = lower value 1.02 | locus YDL005C, strain med2, stronger effect = lower value 1.03 | locus YDL035C, strain GPR1, stronger effect = lower value 1.03 | locus YDL040C, strain nat1, stronger effect = lower value 1.02 | locus YDL074C, strain BRE1, stronger effect = lower value 1.01 | locus YDL101C, strain DUN1, stronger effect = lower value 1 | locus YDL134C, strain PPH21, stronger effect = lower value 0.978 | locus YDL185W, strain tfp1, stronger effect = lower value 0.962 | locus YDL192W, strain arf1, stronger effect = lower value 0.989 | locus YDR001C, strain nth1, stronger effect = lower value 1.02 | locus YDR069C, strain doa4, stronger effect = lower value 1.02 | locus YDR101C, strain arx1, stronger effect = lower value 0.999 | locus YDR137W, strain rgp1, stronger effect = lower value 1.01 | locus YDR159W, strain sac3, stronger effect = lower value 1.09 | locus YDR162C, strain NBP2, stronger effect = lower value 0.987 | locus YDR195W, strain ref2 1.01 | locus YDR297W, strain sur2, stronger effect = lower value 1.03 | locus YDR318W, strain mcm21, stronger effect = lower value 0.991 | locus YDR334W, strain swr1, stronger effect = lower value 1.03 | locus YDR335W, strain msn5, stronger effect = lower value 1.01 | locus YDR388W, stronger effect = lower value 0.984 | locus YDR392W, strain spt3, stronger effect = lower value 0.938 | locus YDR502C, strain sam2, stronger effect = lower value 0.981 | locus YEL003W, strain gim4, stronger effect = lower value 1.05 | locus YEL037C, strain rad23, stronger effect = lower value 1.03 | locus YEL061C, strain CIN8 (second series), stronger effect = lower value 1.02 | locus YEL061C, strain CIN8, stronger effect = lower value 1.01 | locus YER015W, strain faa2, stronger effect = lower value 1.01 | locus YER016W, strain bim1, stronger effect = lower value 1.02 | locus YER110C, stronger effect = lower value 0.98 | locus YER111C, strain swi4, stronger effect = lower value 1.03 | locus YER155C, strain BEM2 (second series), stronger effect = lower value 1.08 | locus YER155C, strain BEM2, stronger effect = lower value 0.998 | locus YER167W, strain BCK2, stronger effect = lower value 1.01 | locus YFR010W, strain ubp6, stronger effect = lower value 1.05 | locus YGL078C, strain dbp3, stronger effect = lower value 0.97 | locus YGL086W, strain mad1, stronger effect = lower value 1.02 | locus YGL167C, strain pmr1, stronger effect = lower value 1.02 | locus YGL173C, strain kem1, stronger effect = lower value 1.06 | locus YGL227W, strain vid30, stronger effect = lower value 1.03 | locus YGL240W, strain doc1, stronger effect = lower value 1.04 | locus YGL248W, strain PDE1, stronger effect = lower value 1.01 | locus YGL253W, strain hxk2, stronger effect = lower value 1.04 | locus YGR078C, strain PAC10, stronger effect = lower value 0.985 | locus YGR135W, strain pre9, stronger effect = lower value 0.95 | locus YGR229C, strain SMI1, stronger effect = lower value 1.04 | locus YGR252W, strain gcn5, stronger effect = lower value 0.981 | locus YHR013C, strain ard1, stronger effect = lower value 1.01 | locus YHR027C, strain rpn1, stronger effect = lower value 1.02 | locus YHR030C, strain SLT2, stronger effect = lower value 1.01 | locus YHR079C, strain IRE1 (second series), stronger effect = lower value 0.984 | locus YHR079C, strain IRE1, stronger effect = lower value 1.01 | locus YHR094C, strain hxt1, stronger effect = lower value 0.979 | locus YHR129C, strain ARP1, stronger effect = lower value 1 | locus YHR142W, strain chs7, stronger effect = lower value 0.994 | locus YHR200W, strain rpn10, stronger effect = lower value 0.996 | locus YIL066C, strain RNR3, stronger effect = lower value 1.02 | locus YIL073C, strain SPO22, stronger effect = lower value 0.916 | locus YIL125W, strain kgd1, stronger effect = lower value 0.987 | locus YIR030C, strain dcg1, stronger effect = lower value 0.976 | locus YJL092W, strain hpr5, stronger effect = lower value 1.03 | locus YJL095W, strain BCK1 (second series), stronger effect = lower value 1.02 | locus YJL095W, strain BCK1, stronger effect = lower value 0.977 and 1.02 | locus YJL115W, strain asf1, stronger effect = lower value 1.03 | locus YJL129C, strain trk1, stronger effect = lower value 1 | locus YJL134W, strain LCB3, stronger effect = lower value 1 | locus YJL154C, strain vps35, stronger effect = lower value 1.02 | locus YJL164C, strain tpk1, stronger effect = lower value 1.01 | locus YJL166W, strain qcr8, stronger effect = lower value 1.03 | locus YJL168C, strain set2, stronger effect = lower value 0.991 | locus YJL187C, strain SWE1 (second series), stronger effect = lower value 0.987
